# Screening data: PubChem BioAssay, Center for Chemical Genomics, University of Michigan
# Many of the other results were omitted from the sample, so hits are more common in it than they were.
# Dicer processing = human Dicer pre-microRNA cleavage inhibition. Q9UPY3. cat-ELCCA pre-miR-21 Dicer processing, chemiluminescence; active compounds read high. z-score at 25 µM. actives 6% (n = 47,000). AID 1347074; in the data active = z-score above about 3, passing the limit was not always enough;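 also: plate controls were vehicle for no effect and no enzyme for full effect; higher signal means more uncleaved substrate so more Dicer inhibition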
# Target sequence (Q9UPY3 whole entry, looked up): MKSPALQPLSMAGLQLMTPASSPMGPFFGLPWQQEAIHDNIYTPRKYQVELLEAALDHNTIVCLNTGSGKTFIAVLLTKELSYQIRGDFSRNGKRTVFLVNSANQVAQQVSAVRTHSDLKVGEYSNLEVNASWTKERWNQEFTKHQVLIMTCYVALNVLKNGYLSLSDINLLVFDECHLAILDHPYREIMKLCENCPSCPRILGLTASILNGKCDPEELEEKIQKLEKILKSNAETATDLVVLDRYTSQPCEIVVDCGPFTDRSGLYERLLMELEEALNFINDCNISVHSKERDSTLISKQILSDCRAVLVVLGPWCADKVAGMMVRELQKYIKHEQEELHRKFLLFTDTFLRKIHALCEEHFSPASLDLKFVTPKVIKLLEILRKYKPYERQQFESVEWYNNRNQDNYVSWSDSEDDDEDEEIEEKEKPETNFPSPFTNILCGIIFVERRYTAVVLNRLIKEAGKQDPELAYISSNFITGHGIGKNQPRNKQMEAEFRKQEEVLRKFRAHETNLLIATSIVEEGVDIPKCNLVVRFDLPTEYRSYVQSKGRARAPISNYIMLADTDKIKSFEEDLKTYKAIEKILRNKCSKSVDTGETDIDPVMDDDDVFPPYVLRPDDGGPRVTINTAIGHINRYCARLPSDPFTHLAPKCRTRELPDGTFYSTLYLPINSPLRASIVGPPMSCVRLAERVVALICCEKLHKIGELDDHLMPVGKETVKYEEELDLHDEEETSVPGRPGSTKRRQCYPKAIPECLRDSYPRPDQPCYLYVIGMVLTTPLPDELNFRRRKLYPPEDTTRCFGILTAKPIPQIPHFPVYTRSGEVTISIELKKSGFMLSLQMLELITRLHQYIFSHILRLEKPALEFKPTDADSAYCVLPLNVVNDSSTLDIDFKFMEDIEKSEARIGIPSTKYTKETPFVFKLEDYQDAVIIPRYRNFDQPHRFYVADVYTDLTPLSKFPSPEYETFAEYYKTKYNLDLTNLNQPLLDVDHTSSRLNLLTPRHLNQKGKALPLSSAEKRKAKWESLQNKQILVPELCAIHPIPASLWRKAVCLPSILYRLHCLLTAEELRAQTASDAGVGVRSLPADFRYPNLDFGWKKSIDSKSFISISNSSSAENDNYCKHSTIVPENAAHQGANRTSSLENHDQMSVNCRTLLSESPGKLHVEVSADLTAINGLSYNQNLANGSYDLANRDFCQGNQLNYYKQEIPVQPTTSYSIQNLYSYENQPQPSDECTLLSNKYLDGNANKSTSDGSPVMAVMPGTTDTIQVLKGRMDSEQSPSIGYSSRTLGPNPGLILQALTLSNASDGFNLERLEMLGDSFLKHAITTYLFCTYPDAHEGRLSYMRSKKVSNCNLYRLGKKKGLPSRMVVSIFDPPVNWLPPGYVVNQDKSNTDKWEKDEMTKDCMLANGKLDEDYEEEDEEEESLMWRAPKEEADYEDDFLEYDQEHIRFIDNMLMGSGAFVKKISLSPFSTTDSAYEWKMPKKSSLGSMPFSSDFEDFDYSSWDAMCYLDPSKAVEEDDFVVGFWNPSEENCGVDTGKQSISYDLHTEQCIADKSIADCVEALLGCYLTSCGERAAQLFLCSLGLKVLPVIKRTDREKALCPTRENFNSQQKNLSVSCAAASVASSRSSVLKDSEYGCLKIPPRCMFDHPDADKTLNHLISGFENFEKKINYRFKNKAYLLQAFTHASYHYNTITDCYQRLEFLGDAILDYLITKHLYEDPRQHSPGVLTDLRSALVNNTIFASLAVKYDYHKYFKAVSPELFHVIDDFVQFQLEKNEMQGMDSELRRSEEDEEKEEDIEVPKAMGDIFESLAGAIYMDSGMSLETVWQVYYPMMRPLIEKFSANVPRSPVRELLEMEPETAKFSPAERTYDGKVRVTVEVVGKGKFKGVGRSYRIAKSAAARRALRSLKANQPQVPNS
# An asterisk follows results filed as active.
SMILES,Dicer processing
CCCCN1C(=O)C2(/C(=C(/O)c3ccc4c(c3)CC(C)O4)C(=O)C(=O)N2CCOC)c2ccccc21 (configuration not stated),4.9*
CCCc1nn(C)c(C(N)=O)c1[N+](=O)[O-],5.5*
CCOC(=O)Cc1csc(NS(=O)(=O)c2ccc3c(c2)CCO3)n1,-1.6
CS(=O)(=O)N(CC(=O)N1CCc2ccccc2C1)c1cccc2ccccc12,1.7
Cc1cc(C)n2c(SC3CCCCC3NS(=O)(=O)c3ccccc3)nnc2n1 (configuration not stated),0
COc1ccc2[nH]c(=O)c(-c3ccccc3)c(O)c2c1,0.63
Cc1ccnc(NS(=O)(=O)c2ccc(N3C(=O)C4CCCCC4C3=O)cc2)n1 (configuration not stated),8.1*
O=C(Nc1nnc(C(F)(F)F)s1)c1c(F)cccc1F,-0.09
Cc1nn(C)cc1CNC(=O)c1nn2c(c1Cl)NC(c1cccs1)CC2C(F)(F)F (configuration not stated),0.72
CCOc1cccc(=O)c2c(C)n(-c3ccc(C(=O)O)cc3)c(C)c12,10*
O=C(O)Cc1csc(NC(=O)c2ccccc2Cl)n1,0.5
COC(=O)C1=C(C)NC2=C(C(=O)CC(c3ccccc3Cl)C2)C1c1coc2ccc(C)cc2c1=O (configuration not stated),-1.6
CC1(C)OC2[C@H](n3cnc4c(N)ncnc43)O[C@H](CO)[C@H]2O1 (some centres not stated),0.54
Clc1ccc(Sc2c(-c3ccccc3)nc3sccn23)cc1,0.4
O=C(CC1Sc2ccccc2NC1=O)Nc1ccccc1Cl (configuration not stated),2
CCOC(=O)NNC(=S)Nc1ccc(Cl)cc1,-1.9
Cc1nc2c(C)cccc2c2c1CCN2c1ccccc1F,3.2*
COc1cccc(N2CCc3c(C)nc4ccc(Cl)cc4c32)c1,1.6
O=C(CSc1nnc(-c2cccs2)n1-c1ccccc1)c1c[nH]c2ccccc12,1.3
COc1cc(C2c3c(oc4ccc(F)cc4c3=O)C(=O)N2Cc2ccc(C)cc2)ccc1O (configuration not stated),4.8*
S=c1[nH]c(=S)c2c3c(sc2[nH]1)CCCC3,-1.2
CCSc1sc(C#N)c2c1C(=O)CC(C)(C)C2,3.6*
CCn1nc(C)cc1-c1nnc(Sc2ncc([N+](=O)[O-])s2)n1C,0.24
CN(C)c1ccc(NC2CC(=O)N(c3ccc(F)cc3)C2=O)cc1 (configuration not stated),-1.6
CCCCN1C(=O)NC2C1NC(=O)N2CCCC (configuration not stated),1
SMILES,Dicer processing
COc1ccc(C2Nc3c(C)cc(C)cc3-c3cc(C)nn32)cc1OC (configuration not stated),1
O=C(CSc1nc2ccccc2s1)N1CCc2ccccc21,1.4
CC1CC(=O)Nc2ccccc2N1C(=O)c1cc(Cl)sc1Cl (configuration not stated),1
Cc1ccc(-c2cn3c4ccccc4nc3n2CCCN2CCCCC2)cc1,2.9
CCOc1cccc(C(Nc2ccccn2)c2ccc3ccc(C)nc3c2O)c1O (configuration not stated),0.08
O=C(O)C1C2C=CC(O2)C1C(=O)NCc1cccc(Cl)c1 (configuration not stated),4.4*
CC(C)(ONC(=O)Nc1ccccc1Cl)C(=O)O,-0.32
NC(=O)c1c(NC(=O)c2ccccc2C(=O)O)sc2c1CCCC2,0.5
C=CCNc1ncnc2cc(OC)c(OC)cc12,-0.99
CCOC(=O)c1c(NS(=O)(=O)c2ccc(OC)c(OC)c2)sc2c1CCC2,-1.3
Cc1nn(C)c2ncc3c(=O)n(Cc4ccccc4)n(C)c3c12,-0.45
Cc1nc(N2CCN(c3cccc(Cl)c3)CC2)nc2c1C(=O)CC(c1ccco1)C2 (configuration not stated),3*
CCOC(=O)c1c(C)nn(-c2ccc(NC(=O)NS(=O)(=O)c3ccc(C)cc3)cc2)c1C,-0.94
CCOC(=O)Nc1cc(OC)c(OC)cc1C(=O)OC,-0.76
NS(=O)(=O)c1ccc(NC2SC(=O)N(c3ccccc3)C2=O)cc1 (configuration not stated),0.52
Cc1cccc(NC(=O)N2CCCC2c2cccnc2)c1 (configuration not stated),0.39
COc1ccc(C2C(C#N)=C3N=C(N)c4ccccc4N3C3=C2C(=O)CC(C)(C)C3)cc1OC (configuration not stated),8.2*
CC(CO)(CO)NCC(O)COc1ccc(OC(F)(F)F)cc1 (configuration not stated),-1.3
CC(C)OC(=O)CSc1nnc(-c2ccc(Br)cc2)o1,0.88
CCCc1cc2c(c(N)n1)c(=O)oc1ccccc12,-0.55
CSC(SC)=C(C#N)S(=O)(=O)C(C)C,-1.5
C=C(C)C(=O)Oc1c2ccccc2cc2ccccc12,-2.8
